Assay outcomes: PubChem BioAssay, National Center for Advancing Translational Sciences (NCATS)
This is a sample that favours compounds with a hit; in the whole collection about 2.4% have one here.
D2 antag = antagonizes the human D2 dopamine receptor; P14416; HEK293 TREx D2 cells, calcium flux, dopamine EC80; inhibition, % at 10 µM; 2% of 340,000 active; AID 485344; in the data active = inhibition above about 30%; inactive = below that, where a call was filed; also: 0% is about no effect
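Inhibition of EC80 dopamine-driven calcium flux, recorded kinetically, defines activity here; cells are a tetracycline-induced HEK293 T-REx line expressing force-coupled D2.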
D2 ag-1 = D2 dopamine receptor (human) agonism. P14416. HEK293 T-REx D2 cells, calcium flux agonist mode. activation, % at 2 µM. 0.53% of 340,000 active;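 active = activation over 3 SD above normal in the single-dose calcium agonist read, cut at about 30% in these data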; also: 0% is about no effect
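Tetracycline-induced HEK293 Trex cells with D2 receptor force-coupled to calcium signaling, plated overnight at 30 C and loaded with no-wash calcium dye. Calcium flux read kinetically for 180 s after compound addition; responses flag agonists.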
D2 ag-2 = activates the human D2 dopamine receptor; P14416; DiscoveRx PathHunter D2 beta-arrestin, luminescence, 90 min; 100% = 57 uM dopamine signal; activation, % (test concentration not listed); 0.084% of 360,000 active; AID 624465; in the data active = activation above about 40%; inconclusive = between about 15% and that limit
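DiscoveRx PathHunter D2 beta-arrestin cells (2,100/well) attached overnight, then compound-stimulated 90 min at 37 C in HBSS/10 mM HEPES/0.1% Tween-20 buffer; beta-galactosidase complementation read by luminescence after 1 h at ambient temperature. Dopamine 57 uM final (EC100) as control.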
D2 PAM-1 = positively modulates the human D2 dopamine receptor allosterically; potentiation, % at 10 µM; 0.34% of 340,000 active; HEK293 T-REx D2, calcium flux, EC20 dopamine potentiation; P14416; AID 485347;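 active = potentiation over 3 SD above the plate norm, cut at about 30% in these data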; also: 0% is about no effect
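Potentiation of an EC20 dopamine calcium response measured kinetically over 180 s, after a preceding 180 s compound-only read flagging agonists. Cells: inducible Hek293 Trex D2 line, 4000/well, cultured overnight at 30 C before dye loading.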
D2 PAM-2 = potentiates the human D2 dopamine receptor allosterically; P14416; DiscoveRx D2 beta-arrestin cells, luminescence, 90 min; 100% = 57 uM dopamine signal; potentiation, % (no concentration beside the values); 0.23% of 360,000 active; in the data active = potentiation above about 50%; inconclusive = mostly about 30% to 49%
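D2 cells co-treated with compound plus 50 nM dopamine (EC20) for 90 min at 37 deg C to detect potentiation. Beta-arrestin recruitment was read as enzyme-fragment luminescence after 1 h at ambient temperature. Full response was set by 57 uM dopamine.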
D3 ag = activates human D3 dopamine receptor beta-arrestin recruitment. Potency, µM (highest dose often 76.9 µM), for the others: at the highest dose activation, hits mostly activators. 4% of 2,300 active. AID 720506. DiscoveRx D3 beta-arrestin cells, luminescence, 90 min. shares compounds with D2 ag-1;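 also: potency is read from the fitted curve at half-maximal effect; 100% = dopamine control response; nearly all actives have a fitted effect of over 70% in size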
Target sequence (P35462 whole entry, looked up): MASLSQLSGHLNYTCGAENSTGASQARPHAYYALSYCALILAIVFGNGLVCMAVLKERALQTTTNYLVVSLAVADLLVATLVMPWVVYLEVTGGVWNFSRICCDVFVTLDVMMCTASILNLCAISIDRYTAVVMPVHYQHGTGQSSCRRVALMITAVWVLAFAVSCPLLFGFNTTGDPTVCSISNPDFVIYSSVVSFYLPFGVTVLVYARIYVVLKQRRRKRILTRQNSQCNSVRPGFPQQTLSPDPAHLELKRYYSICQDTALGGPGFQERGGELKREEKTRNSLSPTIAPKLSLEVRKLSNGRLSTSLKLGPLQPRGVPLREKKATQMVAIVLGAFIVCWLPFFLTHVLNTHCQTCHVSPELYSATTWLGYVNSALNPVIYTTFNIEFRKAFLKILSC
D2 ag-3 = D2 receptor agonism, beta-arrestin counterscreen | shares compounds with D2 ag-1 | DiscoveRx PathHunter D2 beta-arrestin, luminescence, 90 min; response scale: percent relative to full dopamine signal | Potency, µM (top dose mostly 76.9 µM), without a hit: at the top dose activation, actives largely listed as activators | 5.9% of 2,300 active; also: potency is read from the fitted curve at half-maximal effect; % of control where 0% means no effect; nearly all actives have a fitted effect of over 70% in size
* = called active by the depositor; ? = inconclusive; . = no result given. Unless noted, calls follow the shape of the dose curve; as a rule, active = well fitted activation curve with a large enough effect; inconclusive = small, poorly fitted or top-dose-only effect; inactive = flat fitted curve, though single readings scatter.

SMILES	D2 antag	D2 ag-1	D2 ag-2	D2 PAM-1	D2 PAM-2	D3 ag	D2 ag-3
O=C(O)CCCC(=O)Nc1nc(-c2ccccc2)cs1	-4	-1	-3	-9	-2	.	.
COc1ccc(NC(=O)CCN2CCN(Cc3ccccc3)CC2)c(OC)c1	41*	12	3	-6	-40	20%	9%
O=C(CCSc1nc(-c2ccco2)cc(C(F)(F)F)n1)N1CCN(c2ccccn2)CC1	6	52*	0	-17	2	-7%	0%
NC(=O)c1ccc(NC(=O)CN2CCN(c3ccccc3)CC2)cc1	63*	72*	15	-22	-15	?	?
C[C@H]1CN([C@@H](C)CO)S(=O)(=O)c2ccc(C#Cc3ccccn3)cc2O[C@@H]1CN(C)C(=O)C1CC1	.	.	-5	.	3	.	.
c1ccc(CN2CCN(c3ncccn3)CC2)cc1	84*	86*	56*	-25	?	?	2.5µM*
CNC(=O)C1CCN(Cc2cc3ccccc3n2Cc2cccc(C)c2)CC1	.	0	.	.	.	.	.
CCc1cccc(NC(=O)CC(c2ccc(OC)cc2)N2Cc3ccccc3C2=O)c1 (configuration not stated)	.	0	.	-6	.	.	.
Nc1nnc(SCC(=O)Nc2nccs2)s1	5	2	-3	-5	1	.	.
O=C(c1ccco1)N1CCN=C1SCc1c(F)cccc1Cl	-8	37*	-2	-10	-28	-15%	-1%
COc1ccc([N+](=O)[O-])cc1NC(=O)CCN1CCN(c2ccccc2)CC1	.	.	47*	.	6	?	?
CCOCCn1c(CN2CCN(c3ccc(F)cc3)CC2)nc2c1c(=O)n(C)c(=O)n2C	-20	0	-2	3	-15	.	.
COc1ccccc1NC(=O)CCn1cnc2ccccc2c1=O	.	1	.	-5	.	.	.
O=C(c1cccs1)N1CCN(Cc2cn[nH]c2-c2ccc(F)cc2F)CC1	53*	80*	?	-26	7	?	?
COc1cc(-c2nc(-c3ccc(C)nc3OC)no2)cc(OC)c1OC	2	1	.	-8	.	.	.
O=C(CN1CCN(c2ccccn2)CC1)Nc1cc(F)ccc1F	22	50*	11	-18	2	15%	15%
C=CCCN(Cc1ccccc1)S(=O)(=O)c1cc(Br)ccc1Br	-12	1	1	-10	-3	.	.
OC(COC(c1ccc(Cl)cc1)c1ccc(Cl)cc1)CN1CCN(c2ccccn2)CC1 (configuration not stated)	-4	42*	-1	-20	-17	-7%	6%
CCCn1c(N)c(C(c2ccc(C(=O)OC)cc2)N2CCN(c3ccccc3)CC2)c(=O)[nH]c1=O (configuration not stated)	16	48*	-1	-8	-5	5%	11%
Cc1oc(-c2cccc(Cl)c2)nc1CN1CCC(C(=O)NCCCN2CC(C)CC(C)C2)CC1 (configuration not stated)	20	35*	-2	-13	-10	-13%	4%
CC(=O)c1ccc(OCC(=O)NC(=O)NC2CCCC2)cc1	.	.	-1	.	-3	.	.
O=C1CC(c2ccc(S(=O)(=O)NCc3ccccc3)cc2)CN1 (configuration not stated)	1	0	-2	4	-1	.	.
Cc1ccccc1NC(=O)NCCCN1CCN(c2ccccc2)CC1	79*	77*	?	-22	-21	?	?
CN(C(=O)COc1ccc(Br)cc1Cl)C1CCCCC1	-9	1	-2	-8	-11	.	.
